The list is not random: actives were taken first. Their share in the collection is about 4.5%.
NR3A LBD binder: binders of NR3A ligand-binding domain, primary screen, biophysical, differential scanning fluorimetry, uHTS | NR3A LBD differential scanning fluorimetry, Tm shift; 0% = protein alone, 100% = glycine-bound protein | Tm shift relative to glycine control, % at 25 µM | 340,000 compounds, 2.5% hits | AID 1259313, 2017;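 active = melting temperature shift of at least 10% of the positive control shift, at one fixed dose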
EBNA-1 inhibitor: EBNA-1 DNA-binding inhibitors, primary screen, biochemical, fluorescence polarization. inhibition, % at 14.8 µM. 300,000 compounds, 0.34% hits; in the data active = inhibition above about 28%
ZTA DNA inh: blocks Epstein-Barr virus ZTA, an EBNA-1 counter-screen | ZTA-DNA binding, fluorescence polarization | inhibition, % at 11 µM | P03206 | 320,000 compounds, 0.15% hits; in the data active = inhibition above about 33%
dFosB act: activators of delta FosB homodimer, primary screen, biochemical, fluorescence polarization, TAMRA-CDK5 oligo, single point; Protein FosB (Mus musculus), P13346; purified delta FosB; percent of positive-control signal above neutral wells; activation, % at 25 µM; 340,000 compounds, 0.99% hits; AID 493131, 2011;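 active = mean activation above about 17%, with every replicate also reaching it, limit read from the data, passing the limit was not always enough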
Target sequence (P13346 whole entry, looked up): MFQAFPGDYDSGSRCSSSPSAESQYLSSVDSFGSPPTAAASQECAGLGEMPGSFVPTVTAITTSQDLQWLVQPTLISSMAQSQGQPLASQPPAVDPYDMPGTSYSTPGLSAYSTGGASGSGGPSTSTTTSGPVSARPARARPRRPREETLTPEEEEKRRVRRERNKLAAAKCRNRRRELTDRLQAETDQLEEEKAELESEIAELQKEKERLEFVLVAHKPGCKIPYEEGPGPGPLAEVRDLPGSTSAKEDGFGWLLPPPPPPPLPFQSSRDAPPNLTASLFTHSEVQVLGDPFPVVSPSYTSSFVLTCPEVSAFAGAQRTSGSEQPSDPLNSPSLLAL
TPT1 inhibitor: Candida albicans TPT1 enzyme inhibitors, primary screen, biochemical, fluorescence polarization | tRNA 2'-phosphotransferase TPT1 (Candida albicans SC5314) | recombinant caTPT1, FP RNA substrate dephosphorylation | inhibition, % at 5 µM | 300,000 compounds, 0.81% hits | AID 1962, 2009;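 active = inhibition above the mean of all tested compounds plus 3 SD, set per screening campaign, cut at about 24% in these data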;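 note: plate controls were DMSO alone for no effect and ferristatin control at 100 nM for full effect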
Rpn11 inh: Rpn11 (PSMD14) deubiquitinase inhibitors, primary screen, biochemical, fluorescence polarization, uHTS; 360,000 compounds, 0.59% hits; human 26S proteasome, Ub4-pepOG fluorescence polarization; 20S core pre-blocked with epoxomicin; 26S proteasome non-ATPase regulatory subunit 14 (Homo sapiens), O00487; AID 588493, 2011; inhibition, % at 20 µM;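 active = inhibition at 20 µM, scaled to each plate's controls, above about 33%, limit read from the data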
Active calls of the source: *; · = not tested or not shown.

SMILES	NR3A LBD binder	EBNA-1 inhibitor	ZTA DNA inh	dFosB act	TPT1 inhibitor	Rpn11 inh
O=c1cc(-c2ccsc2)oc2ccc(-c3ccc4cc[nH]c4c3)cc12	15*	·	·	3	·	2
COCCNC(=S)N(CCc1c(C)[nH]c2ccc(F)cc12)Cc1ccc(C)cc1	10*	·	·	-5	·	7
Cc1c(C(=O)N2CCN(C3CCS(=O)(=O)C3)CC2)oc2c(F)cccc12 (stereo not given)	0	·	8	-14	·	0
CCOC(=O)c1sc2nc(-c3cccnc3)ccc2c1N	20*	2	14	-8	4	-2
COc1ccc(Cc2nnc(SCC(=O)Nc3ccc(N4CCOCC4)cc3)n2C)cc1	-2	-14	15	1	-1	5
CC(OC(=O)c1ccc([N+](=O)[O-])o1)C(=O)Nc1nc(-c2ccc(F)c(F)c2)cs1 (stereo not given)	15*	·	·	-6	·	8
CCc1cc(-c2n[nH]c(C)c2-c2ccccc2Cl)c(O)cc1OC	13*	16	12	-3	-4	-9
CCC1(c2ccccc2)NC(=O)N(CC(=O)NCc2ccc(OC)cc2)C1=O (stereo not given)	-7	-3	-4	-11	-5	0
Cc1cc(Cl)ccc1OCC(=O)NCCC(=O)O	2	-3	-6	-1	2	-2
CCOC(=O)N1CCc2c(sc(NC(=O)c3ccc(S(=O)(=O)N4CCCC4)cc3)c2C#N)C1	5	-6	4	-7	20	50*
CCN1CCc2c(sc(N)c2C#N)C1	-2	6	6	7	-2	5
CCCc1c(C(=O)N/N=C/c2ccc(-c3ccccc3)cc2)nnn1-c1nonc1N	·	·	·	·	·	-5
CCOc1ccc(-c2ccc(/C=C3/C(=N)N4C=CSC4=NC3=O)o2)c([N+](=O)[O-])c1	14*	-5	4	3	10	24
N/C(=N\OC(=O)c1cccc(Br)c1)c1ccc(Br)cc1	23*	1	10	3	-3	6
Cc1cc(N/N=C/c2ccccc2Br)nc2ccccc12	-30	3	3	6	2	3
CCN(CC)CCCNc1nc2cc(OC)c(OC)cc2c2nc(-c3cccnc3)nn12	-1	-7	-3	245*	2	2
Cc1onc(-c2c(F)cccc2Cl)c1C(=O)O/N=C(\N)c1ccc([N+](=O)[O-])o1	-1	-2	9	2	0	1
O=C(C1CCN(S(=O)(=O)c2ccccc2)CC1)N1CCN(Cc2ccccc2)CC1	1	·	·	-7	·	4
CSc1ccc(C(O)c2ncc(-c3cccc(F)c3)[nH]2)cc1 (stereo not given)	·	·	·	·	·	-5
CCOc1ccc(/C=N/NC(=O)c2[nH]ncc2Br)c(O)c1	27*	0	-8	-1	5	2
O=C(N/N=C/c1c[nH]c2ccccc12)c1ccc2c(c1)OCCO2	11*	3	-2	-7	-1	-9
CC(OC(=O)c1ccc2ncsc2c1)C(=O)N(C)C1CCCCC1 (stereo not given)	4	·	-10	-11	·	-17
Cc1ccc(-c2[nH]nc(N)c2N=Nc2cccc(Cl)c2C)cc1	28*	·	·	-1	·	5
CCOc1ccc(-c2n[nH]c(C)c2-c2ccccc2OC)c(O)c1	-16	-3	5	0	1	-2
O=[N+]([O-])c1cccc(-n2cc3ccc([N+](=O)[O-])cc3n2)c1	14*	·	-3	5	·	2
O=C(CSc1nc2ccc([N+](=O)[O-])cc2[nH]1)c1ccc2ccccc2c1	23*	-5	-26	8	2	-4
